Consider 51 compounds from PubChem BioAssay AID2417 (National Center for Advancing Translational Sciences (NCATS), 2010).

The structures appear in SMILES notation. Screen size: about 140,000 compounds; about 4,300 (3.1%) were called active. Roughly 21% stayed inconclusive and do not appear here. Many of the other results were omitted from the sample, so actives are more common in it than they were. Unmarked numbers belong to inactive results.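 How the source made its calls: active means readout at or below -70, meaning at least 70% loss of cells showing the perinucleolar compartment, a nuclear body marking cancer cells; inconclusive means readout between -30 and a set limit; inactive means the rest.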

The test in a line: High Content Assay for Compounds that inhibit the Assembly of the Perinucleolar Compartment.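 Further: plate controls were DMSO wells for no effect and camptothecin positive control wells for full effect.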 The note with it: PC3M PTB-GFP, PNC prevalence imaging, 16 h; at 10 µM; active compounds read low. An outline of the steps: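 Read-out is percentage of cells bearing a perinucleolar compartment, from automated 20x imaging of fixed, Hoechst-stained PC3M PTB-GFP cells. Cells were seeded 4 h, then exposed 16 h to compound (23 nl of library stock) in duplicate plates.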
Turning to `CC(C)n1c(NCc2c[nH]c3ccccc23)nc2ccccc21`, the activity change (PNC), negative = inhibition was -100% (active).
With `Cc1cc(Cl)ccc1NC(=S)NCCCN1CCCC1=O` the figure was 13%; with `CCNS(=O)(=O)c1ccc(NC(=O)c2cncc(Br)c2)cc1`, 6.83%.
Under `CN(c1ccc(C(=O)NCCC2=CCCCC2)cc1)S(C)(=O)=O` stands 32.9%; under `CCc1ccc(NC2Nc3cc(C)nn3S2)cc1` (stereo unspecified), 66.7%.
For `CCOC(=O)c1[nH]c2ccc(OC)cc2c1NC(=O)N1CCOCC1`, the activity change (PNC), negative = inhibition was -102% (active).
With `Cc1scc(C(=O)NNC(=S)NCC(C)C)c1C` the figure was -6.46%; with `O=C(Nn1c(-c2ccccc2)nc2ccccc2c1=O)c1ccc([N+](=O)[O-])cc1`, 38.7%; with `CCCOC(=O)c1[nH]c2c(c1C)C(=O)CC(c1cc(OC)c(OC)c(OC)c1)C2` (stereo unspecified), 10.3%.
Under `CC(=O)c1sc(N/N=C\c2ccc(C)cc2)nc1C` stands 25.4%; under `CCOC(=O)CNC(=O)/C=C/c1c(Cl)cccc1Cl`, -123% (active).
Turning to `Cc1nnc(NC(=O)/C=C/c2ccco2)s1`, the activity change (PNC), negative = inhibition was -22.5%.
With `Cc1cccc(N=C2NN=C(c3c[nH]c4ccccc34)CS2)c1` the figure was 57.4%.
With `C/C(Cc1ccccc1)=N\NC(=O)CNC(=O)c1cccc(Br)c1` the figure was 19.9%; with `Cc1cc(C)cc(OCC(=O)NNC(=O)CCN2C(=O)c3ccccc3C2=O)c1`, 31.4%; with `COCCOC(=O)C1=C(C)N=c2s/c(=C\c3cccs3)c(=O)n2C1c1cccs1` (stereo unspecified), -82.9% (active).
Take `COc1ccc(CCC(=O)OCC(=O)Nc2ccc(C)c(S(=O)(=O)N(C)C)c2)cc1`: the activity change (PNC), negative = inhibition is 34.8%.
With `Cc1ccccc1C(OCCN(C)C)C1CCCCC1` (stereo unspecified) the figure was -5.25%; with `CCOc1ccc(C(=O)Nc2cc(OC)ccc2OC)cc1`, -127% (active); with `COc1ccccc1N1CCN(Cc2nnnn2CCc2ccccc2)CC1`, -5.45%.
With `CCn1cc(CNC(=O)c2cc([N+](=O)[O-])c(C)c([N+](=O)[O-])c2)cn1` the figure was 4.07%; with `CN(CC(=O)NCCc1ccccc1)S(=O)(=O)c1cnc[nH]1`, -5.8%.
With `COc1ccc(-n2nc3c(c2NC(=O)Cc2cccc(C)c2)CS(=O)C3)cc1` (stereo unspecified), the activity change (PNC), negative = inhibition is 1.65%.
With `COc1ccc(/C=N/Nc2nc3ccccc3c(=O)[nH]2)cc1` the figure was 25.5%; with `COc1ccc(OCC(=O)N2CCOCC2)cc1`, -29.5%.
Under `CC(C)(C)c1cc(CN2CCN(CCC#N)CC2)cc(C(C)(C)C)c1O` stands -122% (active).
With `CCOC(=O)C1=C(C)NC(C)=C(C(=O)OCC)C1C1=COCCO1` the figure was 12%.
Consider `CCCOc1ccc(Cn2ccnc2)cc1[N+](=O)[O-]`, for which the activity change (PNC), negative = inhibition was -21.9%.
With `CCOc1ccc2nc(Nc3nc4ccc(NC(C)=O)cc4s3)sc2c1` the figure was 10%; with `O=C(CNC(=O)Cc1ccccc1)NCC(=O)OCC(=O)c1ccccc1Cl`, 90.5%; with `Cc1onc(-c2ccccc2)c1C(=O)N1CCOCC1`, -109% (active).
With `Cc1scc(C(=O)NNC(=S)NCc2ccccc2)c1C`, the activity change (PNC), negative = inhibition was 11.8%.
Under `Cc1cc(C(=O)NNC(=S)NC(C)c2ccccc2)cs1` (stereo unspecified) stands 1.77%.
Under `CCN(CC(=O)NC1CCS(=O)(=O)C1)S(=O)(=O)c1ccccc1` (stereo unspecified) stands -23.3%; under `C/C(=N\NC(=O)c1ccc(NS(=O)(=O)c2cccs2)cc1)c1ccc2ccccc2c1`, 3.73%; under `COc1ccc(C(=O)Nc2ccc(S(=O)(=O)NC(C)C)cc2)cc1`, -112% (active).
Regarding `COC(=O)c1ccccc1NS(=O)(=O)c1ccc2[nH]c(=O)[nH]c2c1`, the activity change (PNC), negative = inhibition was -18.2%.
As to `CCc1ccc(N2CC(C(=O)NC3=NCCS3)CC2=O)cc1` (stereo unspecified), the activity change (PNC), negative = inhibition is 10.4%.
With `CCOc1cccc(NC(=O)CC#N)c1` the figure was -1.74%.
Under `CC1(C)C(C=C(Cl)Cl)C1C(=O)N(Cc1ccc(Cl)cc1)C1CCS(=O)(=O)C1` (stereo unspecified) stands 32.1%; under `CCOc1ccc(N2C(=O)/C(=C/c3ccc(C)o3)N(C)C2=S)cc1`, 15.7%.
With `COC(=O)c1ccc(CSc2ccc3nnc(-c4ccccc4)n3n2)o1`, the activity change (PNC), negative = inhibition is -97.8% (active).
Under `O=C(NCCCO)/C(=C\C=C\c1ccccc1)NC(=O)c1ccccc1Cl` stands 26.4%.
With `O=C(Oc1ccc([N+](=O)[O-])cc1)c1ccc2ccccc2n1` the figure was -25.3%.
With `O=C(NN1C(=O)C2C3C=CC(O3)C2C1=O)c1ccncc1` (stereo unspecified) the figure was 36%; with `N#CC1=C(SCc2ccc(C#N)cc2)N=C(N)C(c2nc(-c3ccccc3)cs2)C12CCCCC2` (stereo unspecified), -112% (active).
Regarding `COc1ccc(Cl)cc1NC(=O)CNc1ccccc1F`, the activity change (PNC), negative = inhibition was -22.5%.
Under `COC(=O)C1=C(C(=O)OC)C2(OC1c1ccc(Br)cc1)C(=O)c1ccccc1C2=O` (stereo unspecified) stands -100% (active); under `Cc1ccc(OCC(=O)Nc2ccc(-c3nnc(-c4ccco4)o3)cc2)cc1`, 63.9%.
Under `COCCn1c(=S)[nH]c2cc(C(=O)NCCc3ccc(OC)c(OC)c3)ccc2c1=O` stands 26.1%.
Consider `COc1ccc(S(=O)(=O)N2CCC(C(=O)N3CCOCC3)CC2)cc1OC`, for which the activity change (PNC), negative = inhibition is -7.88%.
